# Mtb BioA inh: BioA (M. tuberculosis) enzyme inhibition; AID 602481; inhibition, % at 9.99 µM; 360,000 tested, 0.096% active; purified M. tuberculosis BioA enzyme, plate reader; in the data active means inhibition above about 40%
# GDH-TPI counter-1: counter-screen for M. tuberculosis FBA inhibitors: GDH-TPI coupled enzymes | GDH-TPI coupled enzyme counterscreen, NADH absorbance | 360,000 tested, 1.2% active | AID 588335 | inhibition, % at 4.8 µM; in the data active means inhibition above about 30%
# Mtb hypoxia rep: reduces hypoxia-regulated biosensor signal in M. tuberculosis; M. tuberculosis hypoxia-regulated fluorescent reporter, fluorescence; fluorescence inhibition, % (no concentration beside the values); 300,000 tested, 0.1% active; in the data active means fluorescence inhibition mostly above about 23%, no sharp cut-off; inactive means mostly below about 17%
# FadD28 binding: M. tuberculosis FadD28 bisubstrate binding inhibition; FadD28 bisubstrate probe binding, fluorescence polarization; inhibition, % at 12.5 µM; 360,000 tested, 0.22% active; in the data active means inhibition above about 8.5%, passing the limit was not always enough
# Mtb FBA inh: Mtb fructose-bisphosphate aldolase inhibition; AID 588726; P9WQA3; purified M. tuberculosis FBA, fluorescence read-out; 360,000 tested, 2.3% active; inhibition, % at 1 µM
# Target sequence (P9WQA3 whole entry, looked up): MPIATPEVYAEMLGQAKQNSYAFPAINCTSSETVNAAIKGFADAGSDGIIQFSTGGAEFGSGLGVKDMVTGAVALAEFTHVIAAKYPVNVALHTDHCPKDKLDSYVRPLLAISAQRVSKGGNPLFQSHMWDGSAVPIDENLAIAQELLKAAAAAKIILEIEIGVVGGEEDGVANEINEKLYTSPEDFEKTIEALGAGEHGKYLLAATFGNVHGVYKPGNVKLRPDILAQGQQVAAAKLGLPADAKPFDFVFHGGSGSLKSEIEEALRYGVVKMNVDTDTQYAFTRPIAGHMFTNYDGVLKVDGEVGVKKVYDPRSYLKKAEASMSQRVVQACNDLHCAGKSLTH
# Mtb FBA confirm: confirmation of M. tuberculosis fructose-bisphosphate aldolase inhibitors; 5,600 tested, 78% active; inhibition, % at 1 µM; shares compounds with Mtb FBA inh; purified M. tuberculosis FBA, fluorescence read-out
# GDH-TPI counter-2: GDH-TPI inhibition counter-screen for FBA inhibitors. AID 652141. GDH-TPI coupled enzyme counterscreen, fluorescence. inhibition, % at 1 µM. 5,600 tested, 81% active. shares compounds with Mtb FBA inh; in the data active means inhibition above about 10%
# GDH-TPI dose: GDH-TPI dose response counter-screen for Mtb FBA. GDH-TPI coupled enzyme assay, fluorescence, artifact counterscreen. shares compounds with Mtb FBA inh. 170 tested, 79% active. IC50, µM. AID 652145; call rule not given here
# Numbers stand for hits; . = inactive; / = not tested or not shown; + = active, no number. In the library only some 2.9% were active in any assay of this set; here they are far more common. Unless noted, no stated cut-off is given here; in the data, active means inhibition above about 27%; inactive means the rest.
SMILES,Mtb BioA inh,GDH-TPI counter-1,Mtb hypoxia rep,FadD28 binding,Mtb FBA inh,Mtb FBA confirm,GDH-TPI counter-2,others
C[C@@H]1CN([C@H](C)CO)C(=O)Cc2cc(NS(C)(=O)=O)ccc2O[C@@H]1CN(C)Cc1ccc(-c2ccccc2)cc1,.,/,/,/,/,/,/,
COc1cccc(-c2ccc3c(c2)[C@H]2[C@H](CCN2C(=O)C2CCC2)[C@H](CO)N3)c1,.,/,/,/,/,/,/,
Cc1nn(C)cc1-c1cc(C(=O)O)c2ccccc2n1,/,.,.,.,82,.,.,GDH-TPI dose=3.3
CCOc1ccccc1C=NNC(=O)c1cccc(S(=O)(=O)N2CCOCC2)c1,/,/,.,/,/,/,/,
COc1cc(NS(=O)(=O)c2ccc(NC(=O)c3cccs3)cc2)nc(OC)n1,.,.,.,.,74.7,.,.,
C[C@H](CO)N1C[C@H](C)[C@H](CN(C)Cc2ccc3c(c2)OCO3)Oc2ncc(-c3ccccc3)cc2C1=O,.,/,/,/,/,/,/,
CC1=C(C(=O)Nc2ccc(F)cc2)C(c2ccncc2)C2=C(CCCC2=O)N1 (stereo not given),.,.,.,.,.,/,/,
CCOC(=O)c1cnc2c(C(=O)OCC)cnn2c1N,.,.,.,.,.,/,/,
C[C@H]1CN([C@@H](C)CO)C(=O)c2c(c3ccccc3n2C)-c2ccccc2CO[C@H]1CN(C)Cc1ccc(C(=O)O)cc1,.,/,/,/,/,/,/,
COC(=O)c1ccc(COc2ccc(C=NNc3nc(C)cc(=O)[nH]3)cc2)cc1,/,/,.,/,/,/,/,
Cc1cn2c(nc(=O)c3cccnc32)s1,/,.,.,.,36.3,107.1,86.7,
C[C@H]1CN([C@@H](C)CO)C(=O)c2cccc(NC(=O)Nc3ccccc3)c2O[C@H]1CN(C)CC1CCCCC1,.,/,/,/,/,/,/,
CC1=CC=CC2=NC(=O)CC(C)(C(=O)N(CC(=O)NC3CCCC3)c3ccccc3C)N12 (stereo not given),.,.,.,.,110,121,95,
C/C=C/c1ccc([C@@H]2[C@@H](CO)N(C(C)=O)[C@@H]2CN(C)S(C)(=O)=O)cc1,.,/,/,/,/,/,/,
CN1CCc2c(sc3nc(NCCO)n(-c4cccc(Cl)c4)c(=O)c23)C1,.,.,.,.,71,109,88,
C[C@H](CO)N1C[C@H](C)[C@@H](CN(C)Cc2ccc(C(F)(F)F)cc2)Oc2ccc(NS(=O)(=O)c3cn(C)cn3)cc2CC1=O,.,/,/,/,/,/,/,
CCCNC(=O)Nc1ccc2c(c1)C(=O)N(C)C[C@H](OC)[C@@H](C)CN(C(=O)C1CCC1)[C@@H](C)CO2,.,/,/,/,/,/,/,
C[C@H]1CN([C@@H](C)CO)C(=O)c2cc(NC(=O)Cc3ccccc3)ccc2O[C@@H]1CN(C)Cc1ccncc1,.,/,/,/,/,/,/,
CC1(C)Cc2nc(N3CCOCC3)c(C#N)cc2CO1,/,.,.,.,48.6,36.8,35.2,
COc1ccccc1-c1c(C)oc2cc(OC(=O)c3ccco3)ccc2c1=O,.,.,.,.,36,.,.,GDH-TPI dose=4.5
CCOC(=O)Cn1cc(Cn2c3ccccc3c(=O)n2C(C)C)nn1,.,/,/,.,69,.,.,
CCn1cc(C2C(C(=O)Nc3ccc(Br)cn3)=C(C)NC3=C2C(=O)CCC3)c(C)n1 (stereo not given),/,.,.,.,33,132,94,
CC(C)NC(=O)Nc1ccc2c(c1)C(=O)N([C@H](C)CO)C[C@@H](C)[C@H](CN(C)S(=O)(=O)c1cccs1)OCCCC[C@@H](C)O2,.,/,/,/,/,/,/,
COc1cc(C=NNC(=O)Cc2ccccc2)cc([N+](=O)[O-])c1O,/,/,.,/,/,/,/,
COc1ccccc1CC(=O)Nc1ccc(-c2nnc(-c3ccco3)o2)cc1,.,.,.,.,83,51,42,
SMILES,Mtb BioA inh,GDH-TPI counter-1,Mtb hypoxia rep,FadD28 binding,Mtb FBA inh,Mtb FBA confirm,GDH-TPI counter-2,others
Cc1ccc2nc(-c3cccc(N)c3)oc2c1,/,.,.,.,93,.,.,GDH-TPI dose=0.95
C[C@H]1CN([C@@H](C)CO)C(=O)c2cc(C#CCN(C)C)cnc2O[C@@H]1CN(C)Cc1ccc(-c2ccccc2)cc1,.,/,/,/,/,/,/,
CCc1ccccc1NC(=O)COc1ccc2oc(-c3ccc(OC)cc3)cc(=O)c2c1,.,.,.,.,35.0,75.4,52.2,
Cc1noc(C)c1NC(=O)Nc1cccc2c1O[C@@H](CN(C)C(=O)Nc1ccc(C(F)(F)F)cc1)[C@H](C)CN([C@@H](C)CO)C2=O,.,/,/,/,/,/,/,
O=C(C[C@@H]1CC[C@@H]2NC[C@@H](O)COC[C@H]2O1)NCCN1CCCCC1,.,/,/,/,/,/,/,
Cc1cc(OC(C)C(=O)NCc2cccnc2)c2c(C)cc(=O)oc2c1 (stereo not given),.,.,.,.,107.6,+,+,
N#CCCN(C(=O)COc1ccc(F)cc1Br)c1ccccc1F,.,.,.,.,28,.,.,GDH-TPI dose=.
Cc1ccc(NC(=O)CN(C)C(=O)C(C)OC(=O)c2ccccc2NCCO)cc1 (stereo not given),.,.,.,.,92.4,98.0,72.9,
COc1ccc(-c2nnc(NC(=O)C(C)C)s2)c(OC)c1,.,.,.,.,36.2,101.5,101.9,
Cc1cc2nccc(-c3ccc(F)cc3)n2n1,.,.,.,.,.,/,/,
COc1ccc2nc(/C=N/NC(=O)CCCCCNC(=O)OC(C)(C)C)ccc2c1,/,33,/,.,63,95,86,
CCCN(CCC)CCNC(=O)c1cc2c(-c3ccccc3F)nn(C)c2s1,/,.,.,.,86.9,100.0,81.2,
COc1ccc(C2C=CCN(C(=O)CC(C)(C)C)C(C)C(=O)N2Cc2ccc(F)cc2)cc1 (stereo not given),/,/,.,/,/,/,/,
c1ccc(-c2nnc(-c3ccco3)o2)cc1,.,.,.,.,42,64,49,
O=C(C1=CC(c2csc3ccccc23)CC(OCCCCO)O1)N1CCOCC1 (stereo not given),/,/,.,/,/,/,/,
Cc1noc(C)c1NC(=O)N[C@H]1CC[C@@H](CCNC(=O)C2CC2)O[C@H]1CO,.,/,/,/,/,/,/,
Cc1ccc2nc(-c3ccc(O)cc3)oc2c1,.,.,/,.,66,68,46,
C[C@@H]1CN([C@H](C)CO)C(=O)c2cc(N(C)C)ccc2O[C@H]1CN(C)S(=O)(=O)c1ccc(Cl)cc1,.,/,/,/,/,/,/,
CCCc1cn(CC[C@H]2CC[C@H](NC(=O)C3CC3)[C@H](CO)O2)nn1,.,/,/,/,/,/,/,
CCOc1ccc2oc(-c3ccccc3)c(C(N)=O)c2c1,.,.,.,.,69,+,199,
COC(=O)C1CCN(C(=O)c2cc(-c3ccco3)nc3ccccc23)CC1,.,.,/,.,108.8,53.6,42.9,
CNC(=O)C[C@H]1CC[C@H]2[C@@H](COc3ccc(NC(=O)Nc4ccc(Cl)cc4)cc3C(=O)N2C)O1,.,/,/,/,/,/,/,
C[C@H](CO)N1C[C@H](C)[C@@H](CN(C)C(=O)CN2CCOCC2)Oc2ncc(C#CCN(C)C)cc2C1=O,.,/,/,/,/,/,/,
COc1ccc2nc3oc(C(=O)N4CC(C)CC(C)C4)cc3cc2c1 (stereo not given),.,.,.,.,56,.,.,
O=C(NN1CCOCC1)c1cc(-c2cccs2)nc2ccccc12,.,.,.,.,51,36,21,
CCNC(=O)/C(C#N)=C/c1c(N2CCN(c3ccccc3)CC2)nc2ccccn2c1=O,.,.,.,.,50,.,17,

# Screens: PubChem BioAssay, several laboratories
